Values joined by “and” are separate entries in the source; they are usually repeats but may differ in a detail not shown here. Equal values may be shown once. Some structures have more than one record in an assay (separate samples or runs), and their calls can disagree. Active and inactive are the calls of the source. The calls were made as follows: active = hit-call score of the fitted dose curve at least 0.9, where 1 is the maximum; inactive = score below 0.9.
Legend:
[1] = ATG_M_06_CIS: Attagene CIS-FACTORIAL HepG2 Assay for M06 Transcription Factor (Internal Marker) (AID 2282950); conditions: HepG2 Attagene CIS-FACTORIAL M06 internal marker reporter; actives raise or lower the signal
Outline: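 Cells (HepG2, transiently carrying cis-driven reporter units) receive chemical for 24 h before RNA isolation. Reporter cDNA is PCR-amplified, FAM-labelled by primer extension, HpaI-digested and sized on a capillary analyser.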

[2] = molecular target: Hypoxia-inducible factor 1-alpha (Homo sapiens) (UniProt Q16665); assay: ATG_HIF1a_CIS: Attagene CIS-FACTORIAL HepG2 Assay for human Hypoxia Inducible Factor 1 (HIF1A) (AID 2282951); conditions: HepG2 Attagene cis-factorial HIF1a reporter transcription; actives raise or lower the signal
Outline: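 Measures endogenous transcription-factor activity through cis-regulated reporter mRNA in HepG2. Cells dosed 24 h; transcripts quantified by RT-PCR with 6-FAM-labelled products separated by capillary electrophoresis; DMSO serves as negative control.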

[3] = molecular target: Hepatocyte nuclear factor 6 (Homo sapiens) (UniProt Q9UBC0); assay: ATG_HNF6_CIS: Attagene CIS-FACTORIAL HepG2 Assay for human Hepatocyte Nuclear Factor 6 (HNF6) (AID 2282952); conditions: HepG2 Attagene cis-factorial HNF6 reporter transcription; actives raise or lower the signal
Outline: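 Multiplexed mRNA reporter assay in transfected HepG2; 24 h dosing; RT-PCR plus capillary electrophoresis fluorescence; DMSO-referenced bidirectional curve fitting.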

[4] = molecular target: Heat shock factor protein 1 (Homo sapiens) (UniProt Q00613); assay: ATG_HSE_CIS: Attagene CIS-FACTORIAL HepG2 Assay for human Heat Shock Transcription Factor 1 (HSE) (AID 2282953); conditions: HepG2 HSE cis-reporter, Attagene RNA transcription; actives raise or lower the signal
Outline: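 Liver-derived HepG2 cells carry transiently introduced multiple reporter units governed by cis promoters. Reporter RNA measured 24 h post-dose through reverse transcription, PCR amplification, fluorescent labelling and capillary electrophoresis, normalised to DMSO.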

[5] = ATG_MRE_CIS: Attagene CIS-FACTORIAL HepG2 Assay for human Metal Responsive Element (MRE) (AID 2282954); conditions: HepG2 MRE cis-reporter transcription, Attagene multiplex; actives raise or lower the signal
Outline: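 HepG2 cells transiently transfected with multiple cis-element reporter units measure endogenous MTF1-driven transcription. After 24 h compound exposure, reporter mRNA is quantified by RT-PCR with 6-FAM labelling, HpaI digestion and capillary electrophoresis; bidirectional fits versus DMSO.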

[6] = molecular target: Paired box protein Pax-6 (Homo sapiens) (UniProt P26367); assay: ATG_Pax6_CIS: Attagene CIS-FACTORIAL HepG2 Assay for human Paired Box 6 (PAX6) (AID 2282956); conditions: HepG2 CIS-FACTORIAL PAX6 reporter transcription, RNA readout; actives raise or lower the signal
Outline: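 HepG2 cells transiently transfected with cis-promoter-driven multiplexed reporter units sensing endogenous transcription factor activity; 24 h chemical exposure. Reporter mRNA quantified by RT-PCR, 6-FAM labelling, HpaI digestion and capillary electrophoresis; bidirectional fit versus DMSO baseline.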

[7] = ATG_PXRE_CIS: Attagene CIS-FACTORIAL HepG2 Assay for human Pregnane X Receptor Element (PXRE) (AID 2282957); conditions: HepG2 Attagene CIS-FACTORIAL PXRE reporter, mRNA; actives raise or lower the signal
Outline: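 Cells: HepG2, transiently transfected reporter units under cis promoter control. Exposure: 24 h. Detection: reporter mRNA via RT-PCR/CE fluorescence; bidirectional fitting, DMSO-referenced.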

[8] = ATG_RORE_CIS: Attagene CIS-FACTORIAL HepG2 Assay for human RAR-related Orphan Receptor Element (RORE) (AID 2282959); conditions: HepG2 Attagene cis-factorial RORE reporter, mRNA; actives raise or lower the signal
Outline: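 Cells were HepG2 carrying transfected cis-regulated reporter constructs, dosed for 24 hours. Total RNA was reverse-transcribed and reporter cDNA amplified, fluorescently labeled and sized by capillary electrophoresis. Activity was fitted bidirectionally relative to DMSO.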

[9] = molecular target: Transcription factor Sp1 (Homo sapiens) (UniProt P08047); assay: ATG_Sp1_CIS: Attagene CIS-FACTORIAL HepG2 Assay for human Specificity Protein 1 (Sp1) (AID 2282961); conditions: HepG2 Sp1 cis-reporter transcription, actives raise or lower the signal
Outline: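 Endogenous Sp1 activity was gauged in human liver HepG2 cells bearing transfected reporter units under a cis-regulating promoter. After 24 h dosing, reporter mRNA was quantified by RT-PCR with capillary electrophoresis, and activity fitted bidirectionally versus DMSO.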

[10] = ATG_SREBP_CIS: Attagene CIS-FACTORIAL HepG2 Assay for human Sterol Regulatory Element Binding (SREBP) (AID 2282962); conditions: HepG2 Attagene cis-factorial SREBP reporter, mRNA; actives raise or lower the signal
Outline: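 HepG2 cells transiently transfected with multiplexed cis-promoter reporter units sensing endogenous transcription factors; reporter mRNA measured 24 h after dosing by RT-PCR, 6-FAM labeling, HpaI digestion and capillary electrophoresis. Bidirectional fit versus DMSO.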

[11] = molecular target: Signal transducer and activator of transcription 3 (Homo sapiens) (UniProt P40763); assay: ATG_STAT3_CIS: Attagene CIS-FACTORIAL HepG2 Assay for human Signal Transducer and Activator of Transcription 3 (STAT3) (AID 2282963); conditions: HepG2, Attagene cis-factorial STAT3 reporter transcription; actives raise or lower the signal
Outline: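 HepG2 cells transiently transfected with cis-element-driven multiple reporter transcription units; after 24 h chemical exposure, reporter mRNA measured by RT-PCR, 6-FAM primer-extension labelling, HpaI digestion and capillary electrophoresis. Bidirectional fitting versus DMSO baseline.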

[12] = ATG_TA_CIS: Attagene CIS-FACTORIAL HepG2 Assay for human TA Basal Promoter (AID 2282964); conditions: HepG2 Attagene CIS-factorial TA basal promoter reporter; actives raise or lower the signal
Outline: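 Background internal-marker endpoint from a 52-component HepG2 cis-reporter panel. Cells treated 24 h; reporter transcripts quantified via RT-PCR and CE fluorescence against DMSO baseline.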

[13] = ATG_TCF_b_cat_CIS: Attagene CIS-FACTORIAL HepG2 Assay for human T-Cell-Factor with beta-catenin (TCF/b-cat) (AID 2282965); conditions: HepG2 TCF/beta-catenin cis-reporter transcription, actives raise or lower the signal
Outline: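 Using capillary electrophoresis as the read-out, labelled reporter cDNA fragments from transiently transfected HepG2 were sized and quantified. Exposure lasted 24 hours; activity in either direction was referenced to DMSO.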

[14] = ATG_TAL_CIS: Attagene CIS-FACTORIAL HepG2 Assay for human TAL Basal Promoter (AID 2282966); conditions: HepG2 Attagene cis-factorial TAL promoter reporter; actives raise or lower the signal;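 also: background control endpoint measuring basal TAL promoter reporter mRNA not a specific factor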
Outline: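 RT-PCR plus capillary electrophoresis quantifies reporter mRNA induction in transiently transfected HepG2 cells after 24 h chemical treatment. DMSO serves as negative control and baseline for bidirectional fitting.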

[15] = ATG_TGFb_CIS: Attagene CIS-FACTORIAL HepG2 Assay for human Transforming Growth Factor (TGF) (AID 2282967); conditions: HepG2 Attagene CIS TGFb reporter, mRNA transcription; actives raise or lower the signal
Outline: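 Liver HepG2 line, cis-factorial reporter panel, 24 h dosing. Quantitation: RT-PCR products labeled with 6-FAM, cut with HpaI, resolved by capillary electrophoresis; DMSO-referenced bidirectional analysis.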

[16] = ATG_M_32_CIS: Attagene CIS-FACTORIAL HepG2 Assay for M32 Transcription Factor (Internal Marker) (AID 2282949); conditions: HepG2 Attagene cis-factorial M32 reporter, mRNA; actives raise or lower the signal;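 also: background control marker of the multiplexed CIS panel rather than a real target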
Outline: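 Internal background marker read-out: RT-PCR/capillary electrophoresis fluorescence of reporter transcripts from transiently transfected HepG2 cells after 24 h chemical exposure. Activity fitted bidirectionally relative to DMSO negative control.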

[17] = ATG_PBREM_CIS: Attagene CIS-FACTORIAL HepG2 Assay for human Phenobarbital-responsive Enhancer Module (PBREM) (AID 2282955); conditions: HepG2 PBREM cis-reporter, Attagene multiplexed transcription; actives raise or lower the signal
Outline: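 Fluorescence of labelled reporter cDNA fragments, resolved by capillary electrophoresis, gives mRNA induction in transfected HepG2 cells treated for 24 h; DMSO serves as negative control and baseline.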

[18] = ATG_PPRE_CIS: Attagene CIS-FACTORIAL HepG2 Assay for human Peroxisome Proliferator-activated Response Element (PPRE) (AID 2282958); conditions: HepG2 PPRE cis-element reporter, Attagene transcription factor profiling; actives raise or lower the signal
Outline: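 Cells are first transfected transiently with the multiplexed reporter library, then dosed for 24 h. Total RNA is reverse-transcribed, amplified, fluorescently end-labeled and HpaI-cut before capillary electrophoresis; activity is fitted bidirectionally against DMSO controls.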

[19] = ATG_Sox_CIS: Attagene CIS-FACTORIAL HepG2 Assay for human SRY-box transcription factor (SOX) (AID 2282960); conditions: HepG2 Attagene cis-factorial SOX reporter, mRNA; actives raise or lower the signal
Outline: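 Transient MRTU transfection of HepG2; 24 h compound incubation; TriZol RNA, oligo(dT) RT, PCR, 6-FAM primer extension, HpaI cut, CE. Bidirectional fit, DMSO = baseline.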

Measured: AC50

Chain of Heat shock factor protein 1 (Homo sapiens) (Q00613 whole entry, looked up): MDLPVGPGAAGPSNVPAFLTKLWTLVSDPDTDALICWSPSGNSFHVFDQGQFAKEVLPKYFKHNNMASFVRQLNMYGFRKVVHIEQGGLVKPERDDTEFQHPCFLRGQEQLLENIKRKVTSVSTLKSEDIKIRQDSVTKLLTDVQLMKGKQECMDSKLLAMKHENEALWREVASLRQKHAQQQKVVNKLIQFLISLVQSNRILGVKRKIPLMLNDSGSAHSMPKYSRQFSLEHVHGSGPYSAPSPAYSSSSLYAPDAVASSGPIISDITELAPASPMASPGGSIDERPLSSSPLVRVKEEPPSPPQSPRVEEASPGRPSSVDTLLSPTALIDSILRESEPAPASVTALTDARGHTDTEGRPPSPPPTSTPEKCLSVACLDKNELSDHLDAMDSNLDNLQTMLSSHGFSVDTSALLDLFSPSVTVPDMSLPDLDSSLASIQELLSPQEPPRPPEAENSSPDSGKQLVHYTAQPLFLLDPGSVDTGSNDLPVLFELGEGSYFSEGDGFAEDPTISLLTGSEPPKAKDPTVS
Chain of Hepatocyte nuclear factor 6 (Homo sapiens) (Q9UBC0 whole entry, looked up): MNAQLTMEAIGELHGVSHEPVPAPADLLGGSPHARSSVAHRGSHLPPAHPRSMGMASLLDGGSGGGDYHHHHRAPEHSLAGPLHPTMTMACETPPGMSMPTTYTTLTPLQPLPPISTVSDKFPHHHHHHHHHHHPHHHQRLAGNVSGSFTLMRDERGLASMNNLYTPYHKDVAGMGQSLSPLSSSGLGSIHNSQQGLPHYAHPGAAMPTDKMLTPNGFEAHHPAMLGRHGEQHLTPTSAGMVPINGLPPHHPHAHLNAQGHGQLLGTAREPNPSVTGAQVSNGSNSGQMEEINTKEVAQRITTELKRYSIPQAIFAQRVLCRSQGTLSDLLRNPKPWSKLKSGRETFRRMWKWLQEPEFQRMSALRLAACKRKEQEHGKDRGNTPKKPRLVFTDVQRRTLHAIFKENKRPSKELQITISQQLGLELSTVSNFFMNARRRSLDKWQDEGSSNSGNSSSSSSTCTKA
Chain of Signal transducer and activator of transcription 3 (Homo sapiens) (P40763 whole entry, looked up): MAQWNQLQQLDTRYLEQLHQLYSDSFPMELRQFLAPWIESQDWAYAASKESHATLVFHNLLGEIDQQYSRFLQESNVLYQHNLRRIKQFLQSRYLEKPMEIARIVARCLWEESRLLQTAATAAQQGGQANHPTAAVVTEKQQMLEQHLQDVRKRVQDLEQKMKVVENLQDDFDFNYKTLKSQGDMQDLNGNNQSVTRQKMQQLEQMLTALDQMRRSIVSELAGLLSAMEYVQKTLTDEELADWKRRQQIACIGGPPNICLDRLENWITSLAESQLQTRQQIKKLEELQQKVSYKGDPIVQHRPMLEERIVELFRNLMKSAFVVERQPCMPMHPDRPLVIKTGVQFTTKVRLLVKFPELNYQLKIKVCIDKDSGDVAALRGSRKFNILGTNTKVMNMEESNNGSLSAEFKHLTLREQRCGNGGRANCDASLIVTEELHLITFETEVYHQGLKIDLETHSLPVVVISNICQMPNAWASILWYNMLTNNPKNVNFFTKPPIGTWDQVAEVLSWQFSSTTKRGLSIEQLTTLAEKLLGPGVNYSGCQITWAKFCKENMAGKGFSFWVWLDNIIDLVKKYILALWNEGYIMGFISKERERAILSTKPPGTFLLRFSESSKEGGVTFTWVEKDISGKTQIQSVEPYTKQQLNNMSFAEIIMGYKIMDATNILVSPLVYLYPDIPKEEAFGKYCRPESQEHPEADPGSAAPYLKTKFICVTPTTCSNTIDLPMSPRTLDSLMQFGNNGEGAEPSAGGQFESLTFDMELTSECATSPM
Chain of Paired box protein Pax-6 (Homo sapiens) (P26367 whole entry, looked up): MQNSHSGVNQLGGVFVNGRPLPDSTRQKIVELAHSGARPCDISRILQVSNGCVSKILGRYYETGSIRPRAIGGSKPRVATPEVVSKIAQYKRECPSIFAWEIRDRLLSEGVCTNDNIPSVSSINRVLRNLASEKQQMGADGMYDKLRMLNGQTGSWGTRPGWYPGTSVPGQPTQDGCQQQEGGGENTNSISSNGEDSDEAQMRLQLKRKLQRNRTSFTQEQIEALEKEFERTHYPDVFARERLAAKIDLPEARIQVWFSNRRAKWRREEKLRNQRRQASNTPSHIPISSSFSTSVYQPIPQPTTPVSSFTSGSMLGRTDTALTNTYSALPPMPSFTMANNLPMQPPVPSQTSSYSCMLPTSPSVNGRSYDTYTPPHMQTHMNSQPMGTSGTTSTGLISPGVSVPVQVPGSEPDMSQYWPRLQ
Chain of Transcription factor Sp1 (Homo sapiens) (P08047 whole entry, looked up): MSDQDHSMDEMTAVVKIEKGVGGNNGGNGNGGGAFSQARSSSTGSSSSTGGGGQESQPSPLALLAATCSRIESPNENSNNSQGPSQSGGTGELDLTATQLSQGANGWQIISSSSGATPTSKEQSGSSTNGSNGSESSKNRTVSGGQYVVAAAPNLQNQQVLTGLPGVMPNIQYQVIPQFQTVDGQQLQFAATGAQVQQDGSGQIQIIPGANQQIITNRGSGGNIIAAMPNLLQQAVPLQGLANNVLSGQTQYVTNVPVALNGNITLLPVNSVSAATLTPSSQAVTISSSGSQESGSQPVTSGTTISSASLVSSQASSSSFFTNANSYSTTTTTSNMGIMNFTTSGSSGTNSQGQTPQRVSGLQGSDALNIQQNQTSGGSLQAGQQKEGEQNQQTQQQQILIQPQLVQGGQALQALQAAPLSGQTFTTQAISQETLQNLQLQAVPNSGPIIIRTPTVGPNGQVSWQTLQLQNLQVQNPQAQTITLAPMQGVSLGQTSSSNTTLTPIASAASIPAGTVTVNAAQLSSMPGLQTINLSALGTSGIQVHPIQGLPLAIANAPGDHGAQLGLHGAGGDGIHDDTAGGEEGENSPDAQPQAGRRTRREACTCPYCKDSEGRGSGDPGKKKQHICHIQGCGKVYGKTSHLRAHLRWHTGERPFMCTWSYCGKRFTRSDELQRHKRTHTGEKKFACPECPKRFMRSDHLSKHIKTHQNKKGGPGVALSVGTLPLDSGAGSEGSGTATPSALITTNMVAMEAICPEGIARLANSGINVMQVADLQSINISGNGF
Chain of Hypoxia-inducible factor 1-alpha (Homo sapiens) (Q16665 whole entry, looked up): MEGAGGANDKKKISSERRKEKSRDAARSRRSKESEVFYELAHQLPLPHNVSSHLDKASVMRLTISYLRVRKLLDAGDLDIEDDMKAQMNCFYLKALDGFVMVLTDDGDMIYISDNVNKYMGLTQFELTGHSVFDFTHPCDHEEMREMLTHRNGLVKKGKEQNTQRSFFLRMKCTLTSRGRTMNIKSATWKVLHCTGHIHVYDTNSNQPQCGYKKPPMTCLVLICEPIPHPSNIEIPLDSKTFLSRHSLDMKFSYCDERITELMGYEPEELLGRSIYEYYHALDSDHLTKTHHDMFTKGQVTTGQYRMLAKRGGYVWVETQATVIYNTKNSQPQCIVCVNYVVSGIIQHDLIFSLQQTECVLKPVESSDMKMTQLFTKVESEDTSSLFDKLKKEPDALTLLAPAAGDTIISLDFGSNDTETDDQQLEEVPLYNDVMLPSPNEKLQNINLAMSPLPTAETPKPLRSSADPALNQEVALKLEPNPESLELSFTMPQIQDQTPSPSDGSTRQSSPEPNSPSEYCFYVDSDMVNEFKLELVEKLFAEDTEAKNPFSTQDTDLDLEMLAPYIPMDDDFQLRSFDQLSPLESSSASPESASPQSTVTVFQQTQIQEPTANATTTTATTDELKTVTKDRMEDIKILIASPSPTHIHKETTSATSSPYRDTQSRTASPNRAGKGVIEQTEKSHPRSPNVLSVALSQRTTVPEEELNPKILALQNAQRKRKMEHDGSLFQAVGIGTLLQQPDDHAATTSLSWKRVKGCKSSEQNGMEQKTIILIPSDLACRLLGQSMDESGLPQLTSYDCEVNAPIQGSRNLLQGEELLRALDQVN

Oc1c(Cl)ccc(Cl)c1Cl
active: [7] 49.8 µM
not listed: [16] | [17] | [18] | [19]
inactive: all other assays above

CC(C)(C)C1CCCCC1O (stereo not drawn)
not listed: [19]
inactive: all other assays above

CCC1CO1 (stereo not drawn)
not listed: [3] | [17]
inactive: all other assays above

NCc1cccc(CN)c1
active: [2] 24.4 µM
not listed: [19]
inactive: all other assays above

CC1COCc2cc3c(cc21)C(C)(C)C(C)C3(C)C (stereo not drawn)
active: [4] 147 µM | [5] 144 µM | [6] 160 µM | [7] 1.23 µM | [8] 164 µM | [19] 73.2 µM | [9] 100 µM | [11] 176 µM | [12] 168 µM | [14] 144 µM
inactive: [1] | [2] | [3] | [18] | [10] | [13] | [15]

CC(C)c1c(C(=O)Nc2ccccc2)c(-c2ccccc2)c(-c2ccc(F)cc2)n1CC[C@@H](O)C[C@@H](O)CC(=O)O
active: [2] 57.9 µM and 22.5 µM | [5] 61.4 µM and 34.3 µM | [17] 25.3 µM | [6] 94.5 µM | [7] 5.31 µM and 12.2 µM | [10] 0.156 µM | [12] 66.4 µM and 45 µM | [13] 144 µM | [14] 41.9 µM and 20.2 µM
inactive: [16] | [1] | [4] | [17] | [6] | [8] | [19] | [9] | [10] | [11] | [13] | [15]

CCc1cccc(CC)c1N(COC)C(=O)CS(=O)(=O)O
active: [17] 8.56 µM | [7] 3.8 µM
inactive: all other assays above

CCCCCCCCCCCC
active: [7] 4.16 µM | [15] 124 µM
inactive: [16] | [1] | [2] | [3] | [4] | [5] | [6] | [7] | [8] | [19] | [9] | [10] | [11] | [12] | [13] | [14] | [15]

FC(F)(F)C(F)(F)C(F)(F)C(F)(F)I
not listed: [17]
inactive: all other assays above

CCc1cccc(CC)c1NC(=O)C(=O)O
not listed: [3] | [17]
inactive: all other assays above

O=S(=O)(O)c1ccccc1
active: [7] 55.5 µM | [18] 57.9 µM
inactive: [16] | [1] | [2] | [3] | [4] | [5] | [6] | [7] | [18] | [8] | [19] | [10] | [11] | [12] | [13] | [14] | [15]

CNNCc1ccc(C(=O)NC(C)C)cc1
active: [7] 25.7 µM
inactive: [16] | [1] | [2] | [3] | [4] | [5] | [17] | [6] | [7] | [19] | [10] | [11] | [12] | [13] | [14] | [15]

O=C(O)CCC(F)(F)C(F)(F)C(F)(F)C(F)(F)C(F)(F)F
not listed: [3]
inactive: all other assays above

COC(=O)CC(C(C)=O)C(=O)OC (stereo not drawn)
not listed: [17] | [19]
inactive: all other assays above

C[N+](C)(CCCNS(=O)(=O)CCC(F)(F)C(F)(F)C(F)(F)C(F)(F)C(F)(F)C(F)(F)F)CC(=O)[O-]
active: [7] 0.00267 µM | [10] 0.00355 µM | [13] 0.000979 µM
not listed: [18]
inactive: all other assays above

— PubChem BioAssay (EPA / NIEHS)
